High-throughput results (PubChem)
Only a selection was taken, and hits are over-represented in it overall.
EphB4 ephrin blk – EphB4-ephrin-B2 interaction antagonists, primary screen, biochemical, TNYL-RAW peptide probe, fluorescence polarization; EphB4 LBD / TNYL-RAW-Alexa532 peptide; inhibition, % at 7 µM; actives 0.15% (n = 97,000);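 active = inhibition above the screen-wide mean inhibition plus 3 SD, cut at about 15% in these data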
DAT uptake mod – changed hDAT dopamine uptake under cocaine IC80, either direction, primary screen, cocaine antagonist project, cell-based, LLC-PK1 hDAT, [14C]-dopamine uptake, MLSMR; Sodium-dependent dopamine transporter (Homo sapiens), Q01959; LLC-PK1 hDAT cells, [14C]-dopamine uptake with cocaine IC80; actives deviate in either direction; B-score at 10 µM; actives 1.3% (n = 110,000); AID 449768, 2010;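 active = Z score or B-score, a plate-position-corrected score, falls beyond the plate's 99.7% confidence bounds, in either direction; inactive = both scores lie inside the 99.7% bounds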
Target sequence (Q01959 whole entry, looked up): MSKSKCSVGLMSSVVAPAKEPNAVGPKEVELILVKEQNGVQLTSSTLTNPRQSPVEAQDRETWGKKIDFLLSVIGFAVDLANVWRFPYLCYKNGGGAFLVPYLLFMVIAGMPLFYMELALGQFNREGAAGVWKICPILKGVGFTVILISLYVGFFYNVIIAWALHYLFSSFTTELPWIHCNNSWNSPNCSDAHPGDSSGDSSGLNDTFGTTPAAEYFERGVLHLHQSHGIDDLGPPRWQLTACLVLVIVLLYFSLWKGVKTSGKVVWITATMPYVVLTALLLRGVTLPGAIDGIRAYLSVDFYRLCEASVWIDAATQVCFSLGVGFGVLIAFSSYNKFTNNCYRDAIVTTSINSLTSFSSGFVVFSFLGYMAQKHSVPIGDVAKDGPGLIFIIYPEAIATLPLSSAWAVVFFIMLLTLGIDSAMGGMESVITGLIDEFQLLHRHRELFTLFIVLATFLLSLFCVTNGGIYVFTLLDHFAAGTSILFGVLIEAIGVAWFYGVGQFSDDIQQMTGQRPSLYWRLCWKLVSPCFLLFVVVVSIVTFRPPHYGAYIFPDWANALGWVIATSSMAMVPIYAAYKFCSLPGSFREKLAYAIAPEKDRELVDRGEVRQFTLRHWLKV
D1 allo mod – D1 CRE-luciferase signal change, two-sided – cell-based, HEK293 D1, dopamine EC30, D1 allosteric modulator project, primary screen | D(1A) dopamine receptor (Homo sapiens), P21728 | dopamine EC30 potentiation; actives deviate in either direction | B-score at 10 µM | actives 5.9% (n = 58,000) | AID 641, 2007;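 active = luminescence count or its row- and column-corrected plate score outside the 99.7% band of the plate's sample wells, on either side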
D1 mod confirm – D1 receptor positive allosteric modulators, retest, confirmation, cell-based, HEK293 D1, CRE-luciferase, duplicate; shares compounds with D1 allo mod; dopamine EC30 potentiation; stronger effect = higher value; luminescence at 10 µM; actives 88% (n = 2,200);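 active = luminescence in either of two replicates above the same-plate mean plus 3 SD of the low-dose dopamine control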
D1 ag no DA – D1 receptor agonism without dopamine, confirmation, mechanism study for D1 allosteric modulator project, cell-based, HEK293 D1, CRE-luciferase, secondary assay 1 | shares compounds with D1 allo mod | luminescence at 10 µM | luminescence, no dopamine; stronger effect = higher value | actives 0.8% (n = 1,900); in the data active = luminescence above about 3900
Isoprot counter – isoproterenol response counter-screen activity for D1 modulators. shares compounds with D1 allo mod. HEK293 D1 CRE-luciferase, isoproterenol EC30 counter-screen. calls only at 10 µM. actives 63% (n = 2,200);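 active = luminescence in either replicate above plate mean of wells with a partly effective reference agonist dose plus 3 SD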;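 also: isoproterenol raises cAMP through native beta-adrenoceptor Gs so signal bypasses D1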
Hits are given with their value; n = inactive; x = no result shown; + = active, no number.

SMILES	EphB4 ephrin blk	DAT uptake mod	D1 allo mod	D1 mod confirm	D1 ag no DA	Isoprot counter
C=CCSc1nnc(-c2ccc(Cl)cc2Cl)o1	n	x	n	x	x	x
C#Cc1ccc([C@@H]2C=C(C(=O)NCc3ccccc3)O[C@H](OCCCCO)C2)cc1	x	n	x	x	x	x
Cc1cc(C)n2nc(SC(C)C(=O)NCc3ccco3)nc2n1 (stereo unspecified)	n	n	7.1	n	n	n
Cc1ccc(NC(=O)CSc2nnc(-c3ccc(S(=O)(=O)N4CCCC4)cc3)o2)cc1C	n	n	n	x	x	x
CCCC(=O)N1CCN(c2ccc(NC(=O)c3ccc(OCC)c([N+](=O)[O-])c3)cc2)CC1	n	x	x	x	x	x
CSc1ccccc1NC(=O)c1onc(C)c1Cl	n	n	1.6	7308	n	n
CCn1ccc(C(=O)Nc2ccc(N(C)C(C)=O)cc2)n1	n	n	2.4	n	n	n
CC(Sc1nc(N2CCOCC2)c2c(c1C#N)CC(C)(C)OC2)C(=O)Nc1ccccc1 (stereo unspecified)	n	n	5.22	9724	n	+
CCOC(=O)c1cccc(NC(=O)C2CCCN(S(=O)(=O)c3c(C)n[nH]c3C)C2)c1 (stereo unspecified)	n	n	n	x	x	x
COc1ccc(-c2ccc(SCC(=O)N3CCOCC3)nn2)cc1OC	n	n	12	27680	n	+
CC(C)c1ccc(CN2CCC(C(=O)NCc3cccnc3)CC2)cc1	n	n	x	x	x	x
O=C1c2ccccc2C(Nc2ccc3c(c2)OCO3)N1Cc1ccc2c(c1)OCO2 (stereo unspecified)	n	n	4.1	9888	n	+
CN(Cc1cnn(C)c1)C(=O)C1CCCCC1C(=O)O (stereo unspecified)	n	n	x	x	x	x
COc1ccc(F)cc1S(=O)(=O)N1CC(C)CC(C)C1 (stereo unspecified)	n	n	x	x	x	x
Cn1c(CN2CCN(CC#N)CC2)c(C#N)c2ccccc21	n	n	x	x	x	x
COc1ccc(CN2CCN(S(=O)(=O)c3ccc(F)cc3)CC2)cc1OC	n	n	22	24864	n	+
COc1ccc(S(=O)(=O)NCc2ccco2)cc1-c1nnc2c3ccccc3c(C)nn12	n	n	8.6	8232	n	+
CCOC(=O)C1CCN(C(=O)c2sc3nc(C)nc(N4CCC(C)CC4)c3c2C)CC1	n	n	x	x	x	x
O=c1nc(-c2ccccc2)n(-c2ccccc2)c2ncccc12	n	n	n	x	x	x
CSCC[C@H](NC(=O)c1ccc(Cl)c(S(=O)(=O)N2CCCC2)c1)c1nc2ccccc2[nH]1	n	n	x	x	x	x
COc1ccc(CN2CCN(S(=O)(=O)c3ccccc3)CC2)c(OC)c1	n	n	4.4	6876	n	n
CC1N=C2c3ccccc3N=C(SCc3cc(=O)n4cc(Cl)ccc4n3)N2C1=O (stereo unspecified)	n	n	4.2	10900	n	+
COc1ccc(-c2cc(C(F)(F)F)nc(SCC(=O)NCc3ccco3)n2)cc1OC	n	n	13.1	18992	n	+
Cc1ccc(-n2c(-c3ccco3)nc3nc4ccccc4nc32)cc1F	n	x	x	x	x	x
CCN(CC)c1ccc(-c2nn3c(-c4n[nH]c5c4CCC5)nnc3s2)cc1	n	n	n	x	x	x
SMILES	EphB4 ephrin blk	DAT uptake mod	D1 allo mod	D1 mod confirm	D1 ag no DA	Isoprot counter
O=S(=O)(c1cccs1)N1CCN(c2ccccn2)CC1	n	n	11	10548	n	n
O=S(=O)(N/N=C\c1ccc2c(c1)OCO2)c1ccc(Cl)cc1	n	n	x	x	x	x
OC(Cn1cncn1)(c1ccccc1)c1ccccc1	n	n	x	x	x	x
CC1C/C(=N/O)C(C)CN1 (stereo unspecified)	n	n	x	x	x	x
CSc1nc(N)nc(SCC(=O)Nc2ccc(Cl)cc2)c1C#N	n	n	x	x	x	x
CC(C)CCNC(=O)CN(Cc1ccc2c(c1)OCO2)C(=O)Cn1nnc(-c2cccs2)n1	n	n	n	x	x	x
c1coc(CNc2nc(-c3ccncc3)cs2)c1	n	n	3.6	8460	n	+
CC(=O)Oc1c(Cl)c(N2CCOCC2)c(OC(C)=O)c2ccccc12	x	n	3.1	5620	n	n
Cn1c2c(c(=O)n(C)c1=O)C1(C(=O)Nc3ccccc31)C(C#N)=C(N)O2 (stereo unspecified)	n	n	x	x	x	x
Cc1cccc(-n2c(SCc3cc(=O)n4c(C)cccc4n3)nc3[nH]ncc3c2=O)c1	n	x	x	x	x	x
CC(=O)c1c(C)nc(-c2ccccc2)nc1NC(=O)C(C)C	n	n	x	x	x	x
CCOC(=O)N1CCN(C(=O)c2cn(CC)c3cc(N4CCN(C)CC4)c(F)cc3c2=O)CC1	x	x	n	x	x	x
NC(=O)CSc1nc2scc(-c3ccco3)c2c(=O)n1-c1ccccc1	n	n	3.4	10400	x	n
O=S(=O)(/C=C/c1ccccc1)Oc1ccccc1	n	n	x	x	x	x
CSc1ccccc1NC(=O)c1c(C)noc1C	n	n	n	x	x	x
CCOC(=O)c1c(NC(=O)CSc2nnc(-c3cccc(C)c3)n2CC)sc(C(C)=O)c1C	n	n	x	x	x	x
O=C(O)c1cc2c(s1)-c1ccccc1OC2	x	n	x	x	x	x
CCOC(=O)N1CCC(N2Cc3cccc(C(=O)O)c3C2=O)CC1	x	n	n	x	x	x
CCOc1ccc(-c2noc(CCC(=O)O)n2)cc1	n	n	x	x	x	x
COc1ccc(CCNC(=O)c2[nH]c(C)c(C(C)=O)c2C)cc1OC	n	n	n	x	x	x
Cc1ccc(Oc2ccccc2/C=C/C(=O)O)cc1	n	n	x	x	x	x
CC(C)C1Cc2c(C#N)c(N)n(C)c(=S)c2CO1 (stereo unspecified)	n	n	9.8	11952	n	+
CCCCn1c(NC(C)CC)nc2c1c(=O)[nH]c(=O)n2C (stereo unspecified)	n	n	11	21532	n	+
COC(=O)c1ccccc1NC(=O)CSc1ccc(C)cc1	n	n	x	x	x	x
CN1/C(=C\C(=O)C(F)F)C(C)(C)c2ccccc21	n	n	n	x	x	x
SMILES	EphB4 ephrin blk	DAT uptake mod	D1 allo mod	D1 mod confirm	D1 ag no DA	Isoprot counter
COc1ccc(S(=O)(=O)N2CCCCCC2)cc1C(=O)OCc1c(C)noc1C	n	n	4.27	9164	n	+
c1ccc(Cc2nnc3n2CCCCC3)cc1	n	n	n	x	x	x
CCO[C@@H]1OC(C(=O)N2CCN(C)CC2)=C[C@H](C(C)(C)C)[C@H]1CCCO	x	n	x	x	x	x
CCn1c(SCC(=O)c2[nH]c(C)c(C(C)=O)c2C)nnc1-c1ccccc1	n	n	x	x	x	x
CCN(CCNC(=O)Nc1ccc(Cl)cc1)c1ccccc1	n	n	n	x	x	x
CCCCn1c(SCC(=O)O)nc2ccccc21	n	n	n	x	x	x
O=C(N/N=C\c1ccc(F)cc1)c1csnn1	n	n	x	x	x	x
